In PubChem BioAssay:
Active and inactive are the calls of the source.

What was measured:
[1] = system: Plasmodium falciparum Sir2 (PF13_0152, Sir2A); test: Plasmodium falciparum Sir2A binding compounds – biochemical, small-molecule microarray, 635 nm fluorescence, primary screen (AID 1098); conditions: fluorescence 635 nm, higher = more signal;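 further: score merges spot fluorescence intensity with its signal-to-noise ratio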
[2] = probe aDKK1 binding to arrayed compounds – biochemical, biotinylated probe, 635/667 nm fluorescence, primary screen (AID 1099); conditions: small-molecule microarray, higher = more signal;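 further: score merges 667nm spot fluorescence with signal to noise across triplicate slides; reference of the scale not given here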
[3] = probe aCHRDL2 binding to arrayed compounds – biochemical, biotinylated probe, 635/667 nm fluorescence, primary screen (AID 1100); conditions: small-molecule microarray, higher = more signal
[4] = change in splice reporter luminescence, either direction, cell-based, HEK293, spliceosome inhibition project, primary screen (AID 1101); conditions: HEK293 splicing luciferase reporter, 24 h, higher = more signal, called active from +8 up or from −8 down;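 further: HEK293 cells carrying a splicing-competent luciferase reporter gene; test concentration not given here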
[5] = target: Fibroblast growth factor 10 (Homo sapiens) (UniProt O15520); test: compounds binding fibroblast growth factor 10 – biochemical, small-molecule microarray, 635 nm fluorescence, primary screen (AID 1102); conditions: FGF10 binding, fluorescence 635 nm, higher = more signal
[6] = system: glycogen synthase kinase-3 (GSK3A per assay name; protocol says GSK3B); test: compounds binding glycogen synthase kinase-3 – biochemical, small-molecule microarray, 635 nm fluorescence, GSK3A, primary screen (AID 1103); conditions: fluorescence 635 nm, higher = more signal; further: the record names both GSK3A and GSK3B
[7] = target: Epidermal growth factor receptor (Homo sapiens) (UniProt P00533); test: compounds binding epidermal growth factor receptor – biochemical, small-molecule microarray, 635 nm fluorescence, primary screen (AID 1104); conditions: EGFR binding, higher = more signal;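 further: score merges 667 nm emission intensity with spot signal to noise over triplicate slides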
[8] = target: Follistatin-related protein 3 (Homo sapiens) (UniProt O95633); test: compounds binding follistatin-related protein 3 – biochemical, small-molecule microarray, 635 nm fluorescence, primary screen (AID 1105); conditions: FSTL3 binding, higher = more signal;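 further: score merges emission near 667 nm and signal to noise per printed spot across three slides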
[9] = target: Dickkopf-related protein 1 (Homo sapiens) (UniProt O94907); test: small molecules binding DKK1 protein – biochemical, small-molecule microarray, 635 nm fluorescence scan, primary screen (AID 1106); conditions: higher = more signal;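 further: score merges emission near 667 nm with signal to noise over three replicate slides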
[10] = system: Inhibin beta A chain (activin A); test: small molecules binding activin A – biochemical, small-molecule microarray, 635 nm fluorescence scan, primary screen (AID 1107); conditions: INHBA, higher = more signal;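 further: mouse activin A protein probed at 4.33 µg/mL on printed slides; score merges bound-protein fluorescence near 667 nm with spot signal-to-noise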

Follistatin-related protein 3 (Homo sapiens), sequence (O95633 whole entry, looked up): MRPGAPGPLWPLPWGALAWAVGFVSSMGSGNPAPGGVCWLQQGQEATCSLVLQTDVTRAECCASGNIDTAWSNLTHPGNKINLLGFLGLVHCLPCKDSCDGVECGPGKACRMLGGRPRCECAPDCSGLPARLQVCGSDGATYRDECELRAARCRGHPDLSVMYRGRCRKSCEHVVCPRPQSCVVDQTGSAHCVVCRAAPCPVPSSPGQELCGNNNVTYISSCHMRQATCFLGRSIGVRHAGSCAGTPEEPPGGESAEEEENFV
Epidermal growth factor receptor (Homo sapiens), sequence (P00533 whole entry, looked up): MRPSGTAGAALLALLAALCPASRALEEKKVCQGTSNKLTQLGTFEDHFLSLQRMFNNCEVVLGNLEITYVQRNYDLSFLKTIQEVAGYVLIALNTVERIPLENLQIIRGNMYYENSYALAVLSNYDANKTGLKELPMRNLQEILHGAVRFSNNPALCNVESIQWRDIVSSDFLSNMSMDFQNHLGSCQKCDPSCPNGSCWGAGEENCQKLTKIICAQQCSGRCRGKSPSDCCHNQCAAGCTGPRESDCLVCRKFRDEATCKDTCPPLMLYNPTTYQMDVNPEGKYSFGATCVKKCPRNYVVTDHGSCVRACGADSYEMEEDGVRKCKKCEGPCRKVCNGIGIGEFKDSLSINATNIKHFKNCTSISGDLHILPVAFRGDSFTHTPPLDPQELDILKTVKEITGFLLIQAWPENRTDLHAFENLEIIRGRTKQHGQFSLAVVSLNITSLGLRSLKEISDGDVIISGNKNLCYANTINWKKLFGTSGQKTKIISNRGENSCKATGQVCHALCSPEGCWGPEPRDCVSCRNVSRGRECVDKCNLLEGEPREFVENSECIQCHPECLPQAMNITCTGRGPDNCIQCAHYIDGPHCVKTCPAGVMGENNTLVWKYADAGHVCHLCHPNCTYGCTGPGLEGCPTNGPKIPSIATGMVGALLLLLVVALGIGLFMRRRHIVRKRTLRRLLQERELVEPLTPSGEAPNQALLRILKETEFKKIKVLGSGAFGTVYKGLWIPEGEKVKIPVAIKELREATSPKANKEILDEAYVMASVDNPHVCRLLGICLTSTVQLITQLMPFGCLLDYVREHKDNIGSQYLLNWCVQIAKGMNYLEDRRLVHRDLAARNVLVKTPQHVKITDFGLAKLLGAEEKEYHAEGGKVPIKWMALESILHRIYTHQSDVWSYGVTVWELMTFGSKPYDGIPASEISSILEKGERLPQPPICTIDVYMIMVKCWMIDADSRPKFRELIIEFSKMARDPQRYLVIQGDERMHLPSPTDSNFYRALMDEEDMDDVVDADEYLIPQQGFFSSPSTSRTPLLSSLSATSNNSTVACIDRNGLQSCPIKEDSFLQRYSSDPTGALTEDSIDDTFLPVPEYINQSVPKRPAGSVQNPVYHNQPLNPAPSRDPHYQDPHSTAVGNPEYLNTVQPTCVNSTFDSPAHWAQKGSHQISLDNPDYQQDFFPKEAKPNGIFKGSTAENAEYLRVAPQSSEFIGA
Dickkopf-related protein 1 (Homo sapiens), sequence (O94907 whole entry, looked up): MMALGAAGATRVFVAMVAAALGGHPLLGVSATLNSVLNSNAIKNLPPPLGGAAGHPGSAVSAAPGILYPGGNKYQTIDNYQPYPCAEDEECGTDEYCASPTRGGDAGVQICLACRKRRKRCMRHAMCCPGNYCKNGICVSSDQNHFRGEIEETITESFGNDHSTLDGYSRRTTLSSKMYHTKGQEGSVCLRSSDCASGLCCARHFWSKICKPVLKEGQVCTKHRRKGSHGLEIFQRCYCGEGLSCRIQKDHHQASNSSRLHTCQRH
Fibroblast growth factor 10 (Homo sapiens), sequence (O15520 whole entry, looked up): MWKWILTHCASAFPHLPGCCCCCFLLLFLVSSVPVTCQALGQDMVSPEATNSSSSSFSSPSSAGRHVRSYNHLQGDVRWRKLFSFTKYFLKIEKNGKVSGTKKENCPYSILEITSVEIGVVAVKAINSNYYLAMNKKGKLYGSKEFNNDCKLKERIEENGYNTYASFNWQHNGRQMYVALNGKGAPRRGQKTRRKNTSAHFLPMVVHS

SMILES | composite z-score [1] | composite z-score [2] | composite z-score [3] | z-score [4] | composite z-score [5] | composite z-score [6] | composite z-score [7] | composite z-score [8] | composite z-score [9] | composite z-score [10]
C=CC[C@]1(C(=O)N2CCOCC2)N=C(c2ccc(OCCCO)cc2)O[C@H]1c1ccccc1 | 1.44 | 0.573 | 1.01 | -0.0214 (inactive) | 0.182 | 1.28 | -0.201 | -0.524 | 0.142 | 0.862
COCCOC(=O)N1C(=O)[C@@]2(c3cc(C#CCC(C(=O)OC)C(=O)OC)ccc31)[C@H](c1ccccc1OCCO)N1[C@H](c3ccccc3)[C@H](c3ccccc3)OC(=O)[C@H]1[C@@H]2C(=O)N1CCc2cc(OC)c(OC)cc2C1 | 1.24 | 0.176 | -0.131 | -0.988 (inactive) | 1.16 | 1.33 | 0.99 | 1.3 | 1.42 | 0.645
CC(C)(C)OC(=O)CC[C@@]1(C(=O)O)N=C(c2ccc(OCCCO)cc2)O[C@@H]1c1ccccc1N=[N+]=[N-] | 1.67 | 1.16 | 1.36 | -0.66 (inactive) | 0.991 | 0.357 | -0.288 | -0.153 | -0.169 | 1.33
C=CCNC(=O)[C@@H]1[C@H]2C(=O)O[C@H](c3ccccc3)[C@H](c3ccccc3)N2[C@H](c2ccc(O)cc2)[C@@]12C(=O)N(C(=O)OCCOC)c1ccccc12 | 1.03 | -0.0262 | 0.421 | -1 (inactive) | 0.796 | 1.02 | -0.405 | 0.638 | -0.232 | -0.188
COc1cc(CO)ccc1OC(C)=O | 0.144 | -0.082 | -0.526 | -0.749 (inactive) | 0.171 | 0.536 | 0.558 | 0.516 | 0.668 | 0.167
CCOC(=O)C[C@H]1[C@H](OC(=O)c2ccccc2-c2ccccc2)[C@@H](NC(=O)Cc2ccc(OC)cc2)c2cc(OCCCO)ccc2N1C(=O)c1ccccc1 | -0.394 | -0.236 | -0.0402 | -0.258 (inactive) | 0.225 | -1.28 | 0.192 | -0.0572 | 0.232 | 0.34
COCCCNC(=O)[C@@]1(C)c2ccccc2C(=O)N(Cc2cc(C(F)(F)F)cc(C(F)(F)F)c2)[C@H]1c1ccc(CO)cc1 | 1.48 | -0.0291 | 0.945 | 0.803 (inactive) | -0.607 | -0.514 | -1.24 | -0.875 | -1.62 | -0.754
Cc1cc(C)c(C(O)C2C=CC3C(=O)N(c4ccccc4)C(=O)C3N2Nc2ccc(C#N)cc2)c(C)c1 (stereo not given) | 0.586 | 1.05 | 1.24 | 0.757 (inactive) | 1.27 | 1.22 | 0.283 | 1.22 | -0.0911 | 0.7
NCCCCCNC(=O)[C@H]1C[C@H]2C(=O)NCC(=O)N2[C@H]1c1cccc(OCCO)c1 | 1.64 | 0.31 | 0.284 | -0.284 (inactive) | 1.25 | 1.29 | 0.388 | 0.764 | 0.912 | -0.0463
C=CCOC(=O)[C@@H]1[C@H]2C(=O)O[C@H](c3ccccc3)[C@H](c3ccccc3)N2[C@H](c2ccc(OCCOC(=O)[C@@H]3C[C@@H]4C(=O)N[C@@H](Cc5ccccc5)C(=O)N4[C@@H]3c3cccc(OCCO)c3)cc2)[C@@]12C(=O)Nc1ccc(I)cc12 | 1.12 | -0.0053 | -0.0587 | -0.76 (inactive) | 1.21 | 0.954 | 0.934 | 1.1 | 0.991 | 1.06
CCCNC(=O)[C@@H]1c2ccccc2C(=O)N(Cc2ccccc2)[C@H]1c1ccc(CO)cc1 | 0.405 | -0.0972 | 0.933 | 0.0373 (inactive) | -0.239 | 0.0282 | -0.592 | -0.637 | -0.744 | -0.217
CCOC(=O)[C@H]1C/C=C/C[C@H](C(=O)OCC)C(=O)O[C@H]2[C@@H](OC)O[C@H](CO)[C@@H](OC(=O)Nc3ccc4c(c3)OCO4)[C@@H]2OC1=O | 0.353 | 0.0005 | 0.0193 | -1.14 (inactive) | 0.79 | 0.677 | -0.407 | 0.294 | -0.009 | 0.456
CC(=O)NCCCC[C@@H]1NC(=O)[C@@H]2C[C@H](C(=O)NCCCCCCNC(=O)CS)[C@H](c3ccc(O)cc3)N2C1=O | 1.18 | -0.194 | 0.52 | 0.584 (inactive) | -0.37 | -0.0984 | -0.755 | -0.353 | -0.233 | -0.989
